Bioassay records deposited in PubChem BioAssay by several laboratories.
ADAM10 inh: ADAM10 inhibition, QFRET primary screen; O14672; recombinant ADAM10, EDANS/DABCYL FRET peptide cleavage, 3 h; inhibition, % at 7 µM; 370,000 compounds, 0.62% hits; AID 720582;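 active means inhibition above a per-campaign cutoff equal to the mean of compounds falling between control-based bounds plus 3 SD, cut at about 20% in these data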
Target sequence (O14672 214-748 limits assumed): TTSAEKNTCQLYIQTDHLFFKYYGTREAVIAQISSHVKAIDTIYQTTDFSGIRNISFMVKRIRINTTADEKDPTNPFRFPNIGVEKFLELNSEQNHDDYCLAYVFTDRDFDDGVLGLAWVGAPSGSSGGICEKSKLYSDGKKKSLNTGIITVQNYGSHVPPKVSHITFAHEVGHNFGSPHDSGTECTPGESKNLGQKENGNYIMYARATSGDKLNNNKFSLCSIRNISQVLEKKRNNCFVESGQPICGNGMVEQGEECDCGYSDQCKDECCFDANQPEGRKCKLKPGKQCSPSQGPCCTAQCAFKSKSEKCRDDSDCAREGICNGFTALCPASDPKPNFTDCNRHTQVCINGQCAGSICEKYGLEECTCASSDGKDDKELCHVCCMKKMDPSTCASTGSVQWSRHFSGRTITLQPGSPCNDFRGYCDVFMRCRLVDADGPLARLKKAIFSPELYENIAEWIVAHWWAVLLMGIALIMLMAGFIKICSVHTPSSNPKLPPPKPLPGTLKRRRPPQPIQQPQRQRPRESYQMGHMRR
GC-B act: GC-B (human) receptor activation | P20594 | HEK293-GC-B cells, CNP EC30, cGMP TR-FRET; 0% at EC30 CNP, 100% saturating CNP | activation, % at 10 µM | 370,000 compounds, 0.11% hits | AID 1920062;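 active means activation at 10 µM reaching about 35% in either raw or pattern-adjusted values, limit read from the data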
ADAM17 inh: ADAM17 inhibition, QFRET primary screen | recombinant ADAM17, EDANS/DABCYL FRET peptide cleavage | inhibition, % at 6.95 µM | 370,000 compounds, 0.83% hits;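 active means inhibition above the mean of compounds lying between control limits plus 3 SD, set per campaign, cut at about 8.5% in these data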
FAS-TE inh: blocks the thioesterase domain of human fatty acid synthase; AID 602261; P49327; recombinant FAS-TE, OMFH fluorogenic substrate, fluorescence endpoint; 360,000 compounds, 0.67% hits; inhibition, % at 15 µM;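 active means compounds whose normalised, plate-corrected inhibition of enzyme fluorescence in the single-dose primary screen is 50% or more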
GC-A act: GC-A (human) enzyme activation; P16066; HEK293 GC-A cells, cGMP TR-FRET, EC30 ANP; 0% at EC30 ANP, 100% saturating ANP; activation, % at 10 µM; 370,000 compounds, 0.14% hits; in the data active means activation above about 40%
FAS-TE conf: confirmation of human fatty acid synthase thioesterase inhibitors. shares compounds with FAS-TE inh. recombinant FAS-TE, OMFH fluorogenic substrate, fluorescence. inhibition, % at 15 µM. 2,300 compounds, 45% hits. AID 624325;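 active means compounds inhibiting the enzyme by at least 50% at 15 µM in any one of the replicates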
Hits are given with their value. Sampled rows, rich in hits. Any-hit rate of the full collection: about 2%.

How did NS(=O)(=O)c1ccc(CCNC(=O)CSc2nc3ccsc3c(=O)n2C2CC2)cc1 do in these assays?
ADAM10 inh: inactive; GC-B act: inactive; ADAM17 inh: inactive; FAS-TE inh: inactive; GC-A act: inactive

How did C=CCn1c(COc2ccccc2)nnc1SCC(=O)Nc1ccc(S(=O)(=O)Nc2cc(C)nc(C)n2)cc1 do in these assays?
ADAM10 inh: inactive; GC-B act: inactive; ADAM17 inh: inactive; GC-A act: inactive

Results for Cc1ccc(C)c(N2CCN(S(=O)(=O)c3ccc4c(c3)CC(C)N4C(=O)C3CC3)CC2)c1 (centres undefined) ?
ADAM10 inh: inactive; GC-B act: inactive; ADAM17 inh: inactive; FAS-TE inh: 54; GC-A act: inactive; FAS-TE conf: inactive

Results for CC(C)Oc1ccc(S(=O)(=O)N2CCOCC2)cc1NC(=O)c1nn(C)c(=O)c2ccccc12 ?
ADAM10 inh: inactive; GC-B act: inactive; ADAM17 inh: inactive; FAS-TE inh: 67; GC-A act: inactive; FAS-TE conf: inactive

What do the screens show for `COc1ccc(S(=O)(=O)N2CCC(CN3C(=O)c4cccc5cccc(c45)C3=O)CC2)cc1`?
ADAM10 inh: inactive; GC-B act: inactive; ADAM17 inh: inactive; FAS-TE inh: 63; GC-A act: inactive; FAS-TE conf: inactive

How did N#CCC[C@@H]1CC[C@]2(CCCN(S(=O)(=O)C3CCCCC3)C2)O1 do in these assays?
ADAM10 inh: inactive; GC-B act: inactive; ADAM17 inh: inactive; GC-A act: inactive

Results for Cc1ccc(-n2c(SCC(=O)Nc3cc(S(=O)(=O)N4CCOCC4)ccc3Cl)nc3ccccc3c2=O)cc1 ?
ADAM10 inh: inactive; GC-B act: inactive; ADAM17 inh: inactive; FAS-TE inh: 95; GC-A act: inactive; FAS-TE conf: inactive

How did O=C(COc1ccc([N+](=O)[O-])cc1)Nc1ccc2c(c1)CCC2 do in these assays?
ADAM10 inh: inactive; GC-B act: inactive; ADAM17 inh: inactive; FAS-TE inh: 58; GC-A act: inactive; FAS-TE conf: 63

How did Cc1ccc2[nH]c(=O)c(CN(CCCO)S(=O)(=O)c3c(C)ccc4nsnc34)cc2c1 do in these assays?
ADAM10 inh: inactive; GC-B act: inactive; ADAM17 inh: inactive; FAS-TE inh: inactive; GC-A act: inactive

Results for Cc1ccccc1NC(=O)[C@@H]1CCCN1S(=O)(=O)c1cccc2cccnc12 ?
ADAM10 inh: inactive; GC-B act: inactive; ADAM17 inh: inactive; GC-A act: inactive

Results for COC(=O)c1c(C)oc2ccc(N(C(=O)c3ccncc3)S(=O)(=O)c3ccc(C)cc3)cc12 ?
FAS-TE inh: inactive

What do the screens show for `COC(=O)C12C=C3CC(c4ccc(OC)cc4)=C3C(=O)N1Cc1[nH]c3ccccc3c1C2` (centres undefined)?
ADAM10 inh: inactive; GC-B act: inactive; ADAM17 inh: inactive; GC-A act: inactive

How did O=C(NCCc1ccccc1)OCc1cn(Cc2ccc(F)cc2)nn1 do in these assays?
ADAM10 inh: inactive; GC-B act: inactive; ADAM17 inh: inactive; GC-A act: inactive

What do the screens show for `O=C(Nc1ccccc1)c1ccc(Nc2c([N+](=O)[O-])cc([N+](=O)[O-])c3ccccc23)cc1`?
ADAM10 inh: inactive; GC-B act: inactive; ADAM17 inh: inactive; FAS-TE inh: 69; GC-A act: inactive; FAS-TE conf: inactive

Results for CN1CCN(C(=O)c2cnn3c(C(F)(F)F)cc(-c4cccs4)nc23)CC1 ?
ADAM10 inh: inactive; GC-B act: inactive; ADAM17 inh: inactive; FAS-TE inh: inactive; GC-A act: inactive

Results for Cc1cccc([C@@H]2[C@@H]3C(=O)N(Cc4ccccc4)C(=O)[C@@H]3[C@]3(Cc4ccc(Cl)cc4)C(=O)N(c4cccc(Br)c4)C(=O)N23)c1 ?
ADAM10 inh: inactive; GC-B act: inactive; ADAM17 inh: inactive; FAS-TE inh: 91; GC-A act: inactive; FAS-TE conf: inactive

How did Cc1ccc(Cn2c(NCCc3ccccc3)nc3c2c(=O)n(C)c(=O)n3C)cc1 do in these assays?
ADAM10 inh: inactive; GC-B act: inactive; ADAM17 inh: inactive; FAS-TE inh: inactive; GC-A act: inactive

What do the screens show for `O=C(O)CSc1cc(C(=O)c2ccccc2O)cn2c(=O)c3c(-c4ccccc4)csc3nc12`?
ADAM10 inh: inactive; GC-B act: inactive; ADAM17 inh: inactive; FAS-TE inh: 70; GC-A act: inactive; FAS-TE conf: 79

How did Nc1c(Cl)cc(-c2csc(N3CCCC3c3nc4cc(Cl)c(N5CCCCC5)cc4n3CCOCCO)n2)cc1Cl (centres undefined) do in these assays?
ADAM10 inh: inactive; GC-B act: inactive; ADAM17 inh: inactive; FAS-TE inh: 70; GC-A act: inactive; FAS-TE conf: inactive

How did COCCCNC(=O)C[C@H]1C[C@@]2(C(=O)OC)C(=C[C@H](COCc3ccccc3)O[C@@H]2C)N(CCc2ccc(OC)c(OC)c2)C1=O do in these assays?
ADAM10 inh: inactive; GC-B act: inactive; ADAM17 inh: inactive; GC-A act: inactive

What do the screens show for `CC(C)C[C@@H]1COc2cccc(N3CCCC3)c2S(=O)(=O)N1C`?
ADAM10 inh: inactive; GC-B act: inactive; ADAM17 inh: inactive; GC-A act: inactive

What do the screens show for `O=C(CC1C[C@H](C(=O)N2CCOCC2)[C@@]2(CCC3CCCC3)c3[nH]c4ccccc4c3CCN2C1=O)NCCc1ccccn1` (some centres undefined)?
ADAM10 inh: inactive; GC-B act: inactive; ADAM17 inh: inactive; FAS-TE inh: 80; GC-A act: inactive; FAS-TE conf: 91

How did COC(=O)c1cc(C(=O)OCC(=O)NC2CCCCCCC2)cc([N+](=O)[O-])c1 do in these assays?
ADAM10 inh: inactive; GC-B act: inactive; ADAM17 inh: inactive; FAS-TE inh: 70; GC-A act: inactive; FAS-TE conf: 37

How did O=C(OCc1cn(Cc2cccc(F)c2F)nn1)N1CCCC1 do in these assays?
ADAM10 inh: inactive; GC-B act: inactive; ADAM17 inh: inactive; GC-A act: inactive

Results for COc1ccc(-c2cc(C(=O)Nc3sc4c(c3C#N)CCCC4)c3ccccc3n2)cc1OC ?
ADAM10 inh: inactive; GC-B act: inactive; ADAM17 inh: inactive; FAS-TE inh: 52; GC-A act: inactive; FAS-TE conf: inactive

How did CCOc1ccc(-n2c(SCC(N)=O)nc3c([nH]c4ccccc43)c2=O)cc1 do in these assays?
ADAM10 inh: inactive; GC-B act: inactive; ADAM17 inh: inactive; FAS-TE inh: inactive; GC-A act: inactive

Results for Cc1ccccc1Cn1c(C)nc2ccc([N+](=O)[O-])cc2c1=O ?
ADAM10 inh: inactive; GC-B act: inactive; ADAM17 inh: inactive; FAS-TE inh: 61; GC-A act: inactive; FAS-TE conf: 51

How did COC(=O)c1ccccc1NC(=S)N(Cc1ccc2c(c1)OCO2)Cc1cc2cc(OC)ccc2[nH]c1=O do in these assays?
ADAM10 inh: inactive; GC-B act: inactive; ADAM17 inh: inactive; FAS-TE inh: 68; GC-A act: inactive; FAS-TE conf: inactive
